# According to PubChem BioAssay (Tox21):
# Several values for one entry are separate records, joined by “and”; a condition that tells them apart may be missing. Identical values can stand only once. Records with an inconclusive call do not appear. Entries that show only a call come without a potency. Some structures have more than one record in an assay (separate samples or runs), and their calls can disagree. Activity calls are given as the source filed them. The call rests on the fitted dose curve; in most records, active means well fitted curve in the direction sought with a large enough effect in the repeat runs; inconclusive means weak or mixed curves; inactive means no such curve, though single readings can be large; an effect the other way counts as inactive or inconclusive.
# Assays:
# [1] = A CellTox Green Cytotoxicity Assay to monitor cytotoxicity in HEK293 cells - 40 hour (AID 1224871); further: nearly all actives have a fitted effect of over 45% in size; further: potency means the concentration at half of the fitted maximal effect
# Summary of the method: (§1)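 Dead-cell fluorescence measured kinetically: asymmetric cyanine dye, HEK293, 600 cells/well, 5 h settle, 23 nL cpd/DMSO, 37 C, reads 0–40 h every 8 h.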
# [2] = qHTS RealTime-Glo MT Cell Viability Assay in HEK293 cells - 16 hour (AID 1224872); further: nearly all actives have a fitted effect of over 50% in size; further: potency means the concentration at half of the fitted maximal effect
# Summary of the method: (§2)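 Quantitative high-throughput screen of the Tox21 10K library in HEK293: cells and RealTime-Glo reagents plated together, compound added at 5 h, luminescence monitored through 40 h at 37 C.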
# [3] = qHTS RealTime-Glo MT Cell Viability Assay in HepG2 cells - 8 hour (AID 1224873); further: nearly all actives have a fitted effect of over 55% in size
# Summary of the method: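 HepG2 cells (600/well) mixed with RealTime-Glo MT reagent, settled 5 h at 37 C/5% CO2 before compound addition. Nonlytic NanoLuc luminescence from viable-cell prosubstrate reduction read repeatedly during 40 h treatment at 37 C.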
# [4] = qHTS RealTime-Glo MT Cell Viability Assay in HEK293 cells - 40 hour (AID 1224874); conditions: RealTime-Glo luminescence; max response: stronger effect = lower value; further: nearly all actives have a fitted effect of over 50% in size; further: potency means the concentration at half of the fitted maximal effect
# Summary of the method: (§3)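 600 HEK293 cells per well, dispensed already mixed with RealTime-Glo MT reagents. Compound dosing came 5 h later. The same wells were read for luminescence at 0, 8, 16, 24, 32 and 40 h of exposure at 37 C.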
# [5] = A CellTox Green Cytotoxicity Assay to monitor cytotoxicity in HEK293 cells - 24 hour (AID 1224875); further: nearly all actives have a fitted effect of over 45% in size; further: potency means the concentration at half of the fitted maximal effect
# Summary of the method: as §1
# [6] = A CellTox Green Cytotoxicity Assay to monitor cytotoxicity in HepG2 cells - 16 hour (AID 1224876); further: nearly all actives have a fitted effect of over 45% in size
# Summary of the method: (§4)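 First, HepG2 cells (600/well) mixed with reagent were plated; second, after 5 h at 37 C they received compounds via pintool; third, fluorescence was measured at 0 h through 40 h at 8 h intervals.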
# [7] = qHTS RealTime-Glo MT Cell Viability Assay in HepG2 cells - 32 hour (AID 1224877); further: nearly all actives have a fitted effect of over 55% in size; further: potency means the concentration at half of the fitted maximal effect
# Summary of the method: (§5)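 Compound treatment began 5 h after plating HepG2 cells (600/well) with NanoLuc luciferase and prosubstrate. Plates stayed at 37 C for 40 h; luminescence was captured at six time points, 0 h through 40 h.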
# [8] = A CellTox Green Cytotoxicity Assay to monitor cytotoxicity in HepG2 cells - 24 hour (AID 1224878); further: nearly all actives have a fitted effect of over 45% in size; further: potency means the concentration at half of the fitted maximal effect
# Summary of the method: as §4
# [9] = A CellTox Green Cytotoxicity Assay to monitor cytotoxicity in HepG2 cells - 40 hour (AID 1224879); further: nearly all actives have a fitted effect of over 40% in size; further: potency means the concentration at half of the fitted maximal effect
# Summary of the method: as §4
# [10] = qHTS RealTime-Glo MT Cell Viability Assay in HEK293 cells - 0 hour (AID 1224880)
# Summary of the method: as §3
# [11] = A CellTox Green Cytotoxicity Assay to monitor cytotoxicity in HEK293 cells - 32 hour (AID 1224881); further: nearly all actives have a fitted effect of over 40% in size; further: potency means the concentration at half of the fitted maximal effect
# Summary of the method: as §1
# [12] = A CellTox Green Cytotoxicity Assay to monitor cytotoxicity in HepG2 cells - 0 hour (AID 1224882); further: nearly all actives have a fitted effect of over 35% in size
# Summary of the method: as §4
# [13] = A CellTox Green Cytotoxicity Assay to monitor cytotoxicity in HepG2 cells - 32 hour (AID 1224883); further: nearly all actives have a fitted effect of over 50% in size; further: potency means the concentration at half of the fitted maximal effect
# Summary of the method: as §4
# [14] = A CellTox Green Cytotoxicity Assay to monitor cytotoxicity in HEK293 cells - 8 hour (AID 1224884); further: nearly all actives have a fitted effect of over 35% in size
# Summary of the method: as §1
# [15] = qHTS RealTime-Glo MT Cell Viability Assay in HEK293 cells - 24 hour (AID 1224886); further: nearly all actives have a fitted effect of over 50% in size; further: potency means the concentration at half of the fitted maximal effect
# Summary of the method: as §2
# [16] = qHTS RealTime-Glo MT Cell Viability Assay in HEK293 cells - 8 hour (AID 1224887); further: nearly all actives have a fitted effect of over 50% in size; further: potency means the concentration at half of the fitted maximal effect
# Summary of the method: as §3
# [17] = A CellTox Green Cytotoxicity Assay to monitor cytotoxicity in HEK293 cells - 16 hour (AID 1224888); further: nearly all actives have a fitted effect of over 35% in size
# Summary of the method: as §1
# [18] = qHTS RealTime-Glo MT Cell Viability Assay in HepG2 cells - 0 hour (AID 1224889); further: nearly all actives have a fitted effect of over 50% in size
# Summary of the method: as §5
# [19] = A CellTox Green Cytotoxicity Assay to monitor cytotoxicity in HepG2 cells - 8 hour (AID 1224890); further: nearly all actives have a fitted effect of over 45% in size
# Summary of the method: as §4
# [20] = qHTS RealTime-Glo MT Cell Viability Assay in HepG2 cells - 16 hour (AID 1224885); further: nearly all actives have a fitted effect of over 50% in size
# Summary of the method: as §5
smiles,measurement,setting,value
O=C1NCC2(CCN(CCc3ccccc3)CC2)O1,Potency,[1],inactive
same,Potency,[2],inactive
same,Potency,[3],inactive
same,max response,[4],2.88% (inactive)
same,Potency,[5],inactive
same,Potency,[6],inactive
same,Potency,[7],inactive
same,Potency,[8],inactive
same,Potency,[9],inactive
same,Potency,[10],inactive
same,Potency,[11],inactive
same,Potency,[12],inactive
same,Potency,[13],inactive
same,Potency,[14],inactive
same,Potency,[15],inactive
same,Potency,[16],inactive
same,Potency,[17],inactive
same,Potency,[18],inactive
same,Potency,[19],inactive
CCc1cc(C(C)(C)C)c(O)c(C(C)(C)C)c1,Potency,[1],21.9 µM (active)
same,Potency,[2],inactive
same,Potency,[3],inactive
same,max response,[4],1.58% (inactive) and -10.1% (inactive)
same,Potency,[5],21.9 µM (active)
same,Potency,[6],inactive
same,Potency,[7],inactive
same,Potency,[8],inactive
same,Potency,[9],inactive
same,Potency,[10],inactive
same,Potency,[11],21.9 µM (active)
same,Potency,[12],inactive
same,Potency,[13],inactive
same,Potency,[14],inactive
same,Potency,[20],inactive
same,Potency,[15],inactive
same,Potency,[16],inactive
same,Potency,[18],inactive
same,Potency,[19],inactive
CC(=O)N[C@@H](CS)C(=O)O,Potency,[1],inactive
same,Potency,[2],inactive
same,Potency,[3],inactive
same,max response,[4],3.06% (inactive) and 6.4% (inactive)
same,Potency,[5],inactive
same,Potency,[6],inactive
same,Potency,[7],inactive
same,Potency,[8],inactive
same,Potency,[9],inactive
same,Potency,[10],inactive
same,Potency,[11],inactive
same,Potency,[12],inactive
same,Potency,[13],inactive
same,Potency,[14],inactive
same,Potency,[20],inactive
same,Potency,[15],inactive
same,Potency,[16],inactive
same,Potency,[17],inactive
same,Potency,[18],inactive
same,Potency,[19],inactive
CC(C)(C)NCC(O)COc1ccccc1OCC1CCCO1 (stereo not drawn),Potency,[1],inactive
same,Potency,[2],inactive
same,Potency,[3],inactive
same,max response,[4],0.952% (inactive)
same,Potency,[5],inactive
same,Potency,[6],inactive
same,Potency,[7],inactive
same,Potency,[8],inactive
same,Potency,[9],inactive
same,Potency,[10],inactive
same,Potency,[11],inactive
same,Potency,[12],inactive
same,Potency,[13],inactive
same,Potency,[14],inactive
same,Potency,[15],inactive
same,Potency,[16],inactive
same,Potency,[17],inactive
same,Potency,[18],inactive
same,Potency,[19],inactive
CC(C)(C)NCC(O)c1cc(O)cc(O)c1 (stereo not drawn),Potency,[1],inactive
same,Potency,[2],inactive
same,Potency,[3],inactive
same,max response,[4],4.94% (inactive)
same,Potency,[5],inactive
same,Potency,[6],inactive
same,Potency,[7],inactive
same,Potency,[8],inactive
same,Potency,[9],inactive
same,Potency,[10],inactive
same,Potency,[11],inactive
same,Potency,[12],inactive
same,Potency,[13],inactive
same,Potency,[14],inactive
same,Potency,[20],inactive
same,Potency,[15],inactive
same,Potency,[16],inactive
same,Potency,[17],inactive
same,Potency,[18],inactive
same,Potency,[19],inactive
CC(C)CCOCc1ccccc1,Potency,[1],inactive
same,Potency,[2],inactive
same,Potency,[3],inactive
same,max response,[4],2.97% (inactive)
same,Potency,[5],inactive
same,Potency,[6],inactive
same,Potency,[7],inactive
same,Potency,[8],inactive
same,Potency,[9],inactive
same,Potency,[10],inactive
same,Potency,[11],inactive
same,Potency,[12],inactive
same,Potency,[13],inactive
same,Potency,[14],inactive
same,Potency,[20],inactive
same,Potency,[15],inactive
same,Potency,[16],inactive
same,Potency,[17],inactive
same,Potency,[19],inactive
O=C1Nc2ccccc2C1(c1ccc(O)cc1)c1ccc(O)cc1,Potency,[1],inactive
same,Potency,[2],inactive
same,Potency,[3],inactive
same,Potency,[4],49 µM (active)
same,max response,[4],-14.8% (inactive)
same,Potency,[5],inactive
same,Potency,[6],inactive
same,Potency,[7],inactive
same,Potency,[8],inactive
same,Potency,[9],inactive
same,Potency,[10],inactive
same,Potency,[11],inactive
same,Potency,[12],inactive
same,Potency,[13],inactive
same,Potency,[14],inactive
same,Potency,[20],inactive
same,Potency,[15],inactive
same,Potency,[16],inactive
same,Potency,[17],inactive
same,Potency,[19],inactive
Oc1ccc(Cl)cc1Cc1cc(Cl)ccc1O,Potency,[1],inactive
same,Potency,[2],22.3 µM (active)
same,Potency,[3],inactive
same,Potency,[4],17.7 µM (active) and 43.6 µM (active) and 16.9 µM (active)
same,Potency,[5],inactive
same,Potency,[6],inactive
same,Potency,[7],49.9 µM (active)
same,Potency,[8],inactive
same,Potency,[9],inactive
same,Potency,[10],inactive
same,Potency,[11],inactive
same,Potency,[12],inactive
same,Potency,[13],inactive
same,Potency,[14],inactive
same,Potency,[20],inactive
same,Potency,[15],22.3 µM (active) and 43.6 µM (active)
same,Potency,[16],25 µM (active) and inactive
same,Potency,[17],inactive
same,Potency,[18],inactive
same,Potency,[19],inactive
CC(=O)Nc1ccc(C(=O)CCl)cc1,Potency,[1],inactive and 15.5 µM (active)
same,Potency,[2],inactive and 13.8 µM (active)
same,Potency,[3],inactive
same,Potency,[4],21.9 µM (active)
same,max response,[4],19.7% (inactive)
same,Potency,[6],inactive
same,Potency,[8],inactive and 21.9 µM (active)
same,Potency,[9],inactive and 19.5 µM (active)
same,Potency,[10],inactive
same,Potency,[11],inactive and 15.5 µM (active)
same,Potency,[12],inactive
same,Potency,[13],inactive and 19.5 µM (active)
same,Potency,[14],inactive
same,Potency,[20],inactive
same,Potency,[15],inactive and 19.5 µM (active)
same,Potency,[16],inactive
same,Potency,[17],inactive
same,Potency,[19],inactive
O=C(O)Cn1cnnn1,Potency,[1],inactive
same,Potency,[2],inactive
same,Potency,[3],inactive
same,max response,[4],0.0865% (inactive)
same,Potency,[5],inactive
same,Potency,[6],inactive
same,Potency,[7],inactive
same,Potency,[8],inactive
same,Potency,[9],inactive
same,Potency,[10],inactive
same,Potency,[11],inactive
same,Potency,[12],inactive
same,Potency,[13],inactive
same,Potency,[14],inactive
same,Potency,[15],inactive
same,Potency,[16],inactive
same,Potency,[17],inactive
same,Potency,[18],inactive
same,Potency,[19],inactive
